PubChem BioAssay (NCATS)
Inconclusive results are not listed. Where a call stands in place of a potency, no number is given. Activity calls are given as the source filed them. Unless noted, the call rests on the fitted dose curve; in most records, active means well fitted curve in the direction sought with a large enough effect; inconclusive means small, poorly fitted or top-dose-only effect, or another doubt; inactive means no such curve, though single readings can be large; an effect the other way counts as inactive or inconclusive.

Target: Atrial natriuretic peptide receptor 1 (Homo sapiens) (UniProt P16066)
Sequence (P16066 whole entry, looked up): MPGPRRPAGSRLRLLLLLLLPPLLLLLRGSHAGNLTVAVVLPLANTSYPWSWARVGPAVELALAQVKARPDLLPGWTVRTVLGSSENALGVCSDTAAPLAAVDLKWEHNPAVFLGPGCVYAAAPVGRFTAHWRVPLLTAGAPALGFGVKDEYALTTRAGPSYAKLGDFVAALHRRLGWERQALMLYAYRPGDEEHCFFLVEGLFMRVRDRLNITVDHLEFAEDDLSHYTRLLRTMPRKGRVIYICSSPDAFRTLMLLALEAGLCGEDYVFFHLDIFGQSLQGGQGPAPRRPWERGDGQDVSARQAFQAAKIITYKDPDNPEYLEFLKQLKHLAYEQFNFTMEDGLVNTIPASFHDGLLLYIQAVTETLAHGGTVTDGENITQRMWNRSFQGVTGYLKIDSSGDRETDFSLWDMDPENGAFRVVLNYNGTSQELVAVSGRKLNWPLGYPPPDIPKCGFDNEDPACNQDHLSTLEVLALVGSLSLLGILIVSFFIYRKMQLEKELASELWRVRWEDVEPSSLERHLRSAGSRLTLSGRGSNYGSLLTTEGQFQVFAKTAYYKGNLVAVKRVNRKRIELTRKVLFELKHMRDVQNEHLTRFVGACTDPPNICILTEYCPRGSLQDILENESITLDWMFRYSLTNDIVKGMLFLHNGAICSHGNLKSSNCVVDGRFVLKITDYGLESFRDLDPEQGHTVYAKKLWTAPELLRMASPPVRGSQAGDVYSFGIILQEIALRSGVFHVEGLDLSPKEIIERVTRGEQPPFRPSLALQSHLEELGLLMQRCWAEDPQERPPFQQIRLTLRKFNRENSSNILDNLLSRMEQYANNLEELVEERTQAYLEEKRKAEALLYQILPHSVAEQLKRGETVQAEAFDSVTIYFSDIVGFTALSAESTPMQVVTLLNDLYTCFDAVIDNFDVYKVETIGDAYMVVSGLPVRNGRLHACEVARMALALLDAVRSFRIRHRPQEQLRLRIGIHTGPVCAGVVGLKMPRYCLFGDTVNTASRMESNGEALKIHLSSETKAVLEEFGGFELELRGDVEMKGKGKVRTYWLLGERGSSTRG
Assay: Natriuretic polypeptide receptor (hNpr1) antagonism - Pilot screen (AID 1347049; calls by dose curve;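 further: agonist-evoked cGMP luminescence read 20 min after hNppA addition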; further: potency means the concentration at half of the fitted maximal effect)
Details: hNpr1 cells, antagonist mode cGMP read-out; series mostly up to 57.5 µM
Procedure, shortened: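 Readout is cGMP-driven firefly luciferase luminescence in HEK293 cells carrying hNpr1 and a PDE5-domain GloSensor, read before and 20 min after 0.1 nM hNppA stimulation. Cells had 2% substrate reagent for 2 h and test compound for 30 min.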
With N#C/C(=C\c1ccc(O)c(O)c1)C(=O)NCCCc1ccccc1 the Potency was “inactive”. For CCC1C(=O)OCC1Cc1cncn1C (configuration not stated), the Potency was “inactive”. With C[N+](C)(C)CCOP(=O)(O)OP(=O)([O-])OC[C@H]1O[C@@H](n2ccc(N)nc2=O)[C@H](O)[C@@H]1O the Potency was “inactive”. In the case of CCNC(=O)[C@H]1O[C@@H](n2cnc3c(N)nc(NCCc4ccc(CCC(=O)O)cc4)nc32)[C@H](O)[C@@H]1O, the Potency is reported as “inactive”. With C=CC(N)CCC(=O)O (configuration not stated) the Potency was “inactive”. In the case of COc1ccc(/C=C/C(=O)Nc2ccccc2C(=O)O)cc1OC, the Potency is reported as 9.53 µM (active). In the case of CCN1/C(=C/C(C)=O)Sc2ccc(OC)cc21, the Potency is reported as “inactive”. For CC(N)C(=O)OC(C)(C)Cc1ccc(Cl)cc1 (configuration not stated), the Potency was “inactive”. With CN1CC(=O)N/C1=N/C(=O)Nc1cccc(Cl)c1 the Potency was “inactive”.

Target: Atrial natriuretic peptide receptor 2 (Homo sapiens) (UniProt P20594)
Sequence (P20594 whole entry, looked up): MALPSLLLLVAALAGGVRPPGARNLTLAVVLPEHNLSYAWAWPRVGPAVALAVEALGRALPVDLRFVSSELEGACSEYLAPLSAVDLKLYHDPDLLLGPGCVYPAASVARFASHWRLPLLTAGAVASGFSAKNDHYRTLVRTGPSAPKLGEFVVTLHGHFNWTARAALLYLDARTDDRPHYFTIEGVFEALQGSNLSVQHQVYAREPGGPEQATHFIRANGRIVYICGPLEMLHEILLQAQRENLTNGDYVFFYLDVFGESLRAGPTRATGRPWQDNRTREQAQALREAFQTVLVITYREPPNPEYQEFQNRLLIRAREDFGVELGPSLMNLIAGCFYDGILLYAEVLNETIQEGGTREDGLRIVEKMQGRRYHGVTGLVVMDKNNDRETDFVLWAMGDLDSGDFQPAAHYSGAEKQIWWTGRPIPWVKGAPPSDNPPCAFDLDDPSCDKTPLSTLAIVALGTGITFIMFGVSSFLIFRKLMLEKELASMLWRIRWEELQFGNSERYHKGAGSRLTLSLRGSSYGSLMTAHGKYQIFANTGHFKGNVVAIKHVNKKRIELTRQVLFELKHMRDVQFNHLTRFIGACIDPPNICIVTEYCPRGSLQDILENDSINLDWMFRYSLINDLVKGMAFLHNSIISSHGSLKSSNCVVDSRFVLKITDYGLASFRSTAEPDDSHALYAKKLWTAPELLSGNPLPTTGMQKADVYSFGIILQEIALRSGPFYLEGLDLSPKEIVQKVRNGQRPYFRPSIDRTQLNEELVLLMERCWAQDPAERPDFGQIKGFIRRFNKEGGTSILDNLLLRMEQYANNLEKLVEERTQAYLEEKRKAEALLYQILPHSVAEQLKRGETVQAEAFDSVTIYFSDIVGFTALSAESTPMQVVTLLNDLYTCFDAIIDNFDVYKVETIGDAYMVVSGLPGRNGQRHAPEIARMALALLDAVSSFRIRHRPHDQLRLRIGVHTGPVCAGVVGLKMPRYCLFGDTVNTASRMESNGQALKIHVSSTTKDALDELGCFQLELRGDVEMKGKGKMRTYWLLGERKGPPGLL
Assay: Natriuretic polypeptide receptor (hNpr2) antagonism - Pilot subtype selectivity assay (AID 1347050; calls by dose curve; further: potency means the concentration at half of the fitted maximal effect)
Details: NPR2-expressing cells, cGMP antagonist-mode read-out; series mostly up to 38.3 µM
Procedure, shortened: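 Pilot selectivity screen against hNpr2: HEK293 cGMP-sensor cells are treated with LOPAC1280 compounds, then with hNppC peptide at 1 nM final. The cGMP-driven luminescence change over 20 min at room temperature is the read-out.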
For N#C/C(=C\c1ccc(O)c(O)c1)C(=O)NCCCc1ccccc1, the Potency was “inactive”. For CCC1C(=O)OCC1Cc1cncn1C (configuration not stated), the Potency was “inactive”. In the case of C[N+](C)(C)CCOP(=O)(O)OP(=O)([O-])OC[C@H]1O[C@@H](n2ccc(N)nc2=O)[C@H](O)[C@@H]1O, the Potency is reported as “inactive”. In the case of O=C(O)/C=C/C(O)c1ccc(Cl)cc1 (configuration not stated), the Potency is reported as “inactive”. With CCNC(=O)[C@H]1O[C@@H](n2cnc3c(N)nc(NCCc4ccc(CCC(=O)O)cc4)nc32)[C@H](O)[C@@H]1O the Potency was “inactive”. In the case of C=CC(N)CCC(=O)O (configuration not stated), the Potency is reported as “inactive”. For COc1ccc(/C=C/C(=O)Nc2ccccc2C(=O)O)cc1OC, the Potency was 3.69 µM (active). In the case of CCN1/C(=C/C(C)=O)Sc2ccc(OC)cc21, the Potency is reported as “inactive”. For CC(N)C(=O)OC(C)(C)Cc1ccc(Cl)cc1 (configuration not stated), the Potency was “inactive”. For CN1CC(=O)N/C1=N/C(=O)Nc1cccc(Cl)c1, the Potency was “inactive”.

Test system: not listed separately
Assay: NS1 protein of Zika virus - qHTS assay to identify small molecule inhibitors in human HEK 293 cells (AID 1347053); further: nearly all actives have a fitted effect of over 55% in size
Details: HEK293 ZIKV MR766 infection, NS1 TR-FRET, 24 h; series mostly up to 46.1 µM
Procedure, shortened: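 Following 20 h seeding, HEK 293 cells took compound, then 1 h later ZIKV MR766 (MOI = 0.5). Incubation ran 24 h at 37 C before TR-FRET detection of NS1; a drop in signal indicates inhibition.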
For Cc1c(N)c(=O)n(-c2ccccc2)n1C, the Potency was “inactive”. In the case of CCC1C(=O)OCC1Cc1cncn1C (configuration not stated), the Potency is reported as “inactive”. For CN(CCCOc1ccc(Cc2ccccc2)cc1)CCC(=O)O, the Potency was “inactive”. For C[N+](C)(C)CCOP(=O)(O)OP(=O)([O-])OC[C@H]1O[C@@H](n2ccc(N)nc2=O)[C@H](O)[C@@H]1O, the Potency was “inactive”. In the case of c1ccc2sc(SN3CCOCC3)nc2c1, the Potency is reported as “inactive”. For C=CC(N)CCC(=O)O (configuration not stated), the Potency was “inactive”. With COc1ccc(/C=C/C(=O)Nc2ccccc2C(=O)O)cc1OC the Potency was “inactive”. In the case of CCN1/C(=C/C(C)=O)Sc2ccc(OC)cc21, the Potency is reported as “inactive”. For CC(N)C(=O)OC(C)(C)Cc1ccc(Cl)cc1 (configuration not stated), the Potency was “inactive”. In the case of Nc1c(CC(=O)O)cccc1C(=O)c1ccc(Br)cc1, the Potency is reported as “inactive”. With CN1CC(=O)N/C1=N/C(=O)Nc1cccc(Cl)c1 the Potency was “inactive”. In the case of CCOC(=O)c1ccccc1O, the Potency is reported as “inactive”. For O=[N+]([O-])c1ccc(CNc2nc(NCc3cccc(C(F)(F)F)c3)nc3nc[nH]c23)cc1, the Potency was “inactive”. In the case of Nc1ccc(O)c(C(=O)O)c1, the Potency is reported as “inactive”.

Target: T1, Tyrosine-protein phosphatase non-receptor type substrate 1 (Homo sapiens) + Leukocyte surface antigen CD47 (Homo sapiens) (UniProt P78324+Q08722)
T1 sequence (P78324 whole entry, looked up): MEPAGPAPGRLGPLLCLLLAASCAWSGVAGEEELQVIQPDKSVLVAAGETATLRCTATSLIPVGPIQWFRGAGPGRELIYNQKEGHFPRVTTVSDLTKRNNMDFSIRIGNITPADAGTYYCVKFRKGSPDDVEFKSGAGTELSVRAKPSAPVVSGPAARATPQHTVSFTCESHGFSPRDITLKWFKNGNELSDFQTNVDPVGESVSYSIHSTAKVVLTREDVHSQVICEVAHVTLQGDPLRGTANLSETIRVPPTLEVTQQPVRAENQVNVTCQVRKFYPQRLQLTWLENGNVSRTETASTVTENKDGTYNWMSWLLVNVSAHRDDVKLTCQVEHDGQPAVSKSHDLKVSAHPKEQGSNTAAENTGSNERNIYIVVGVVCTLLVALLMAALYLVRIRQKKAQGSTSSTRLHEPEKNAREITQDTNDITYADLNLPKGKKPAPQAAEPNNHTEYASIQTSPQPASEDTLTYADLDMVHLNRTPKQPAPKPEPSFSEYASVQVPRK
T1 sequence (Q08722 whole entry, looked up): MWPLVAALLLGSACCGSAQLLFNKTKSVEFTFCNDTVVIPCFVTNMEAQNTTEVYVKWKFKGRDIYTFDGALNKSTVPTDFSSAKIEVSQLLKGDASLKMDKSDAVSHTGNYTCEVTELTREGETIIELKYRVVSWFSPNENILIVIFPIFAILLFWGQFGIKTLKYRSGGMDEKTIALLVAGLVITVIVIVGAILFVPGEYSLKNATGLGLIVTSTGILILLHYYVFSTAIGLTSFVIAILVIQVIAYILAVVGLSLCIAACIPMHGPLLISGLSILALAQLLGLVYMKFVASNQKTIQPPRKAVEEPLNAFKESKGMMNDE
Assay: CD47-SIRPalpha protein protein interaction - LANCE assay qHTS validation (AID 1347057; active means well fitted curve in the direction sought with a large enough effect in the signal ratio, with a control signal flat, not every such curve was filed as active; the % refers to the signal ratio)
Details: Recombinant CD47-His / biotin-SIRPalpha, TR-FRET ratio; series mostly up to 38.3 µM
Procedure, shortened: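 First, His-tagged CD47 and Eu-labelled anti-His antibody met the compound for 30 min; next, site-specifically biotinylated SIRPalpha was added for 30 min; finally streptavidin-APC was added before reading the TR-FRET ratio.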
With CCC1C(=O)OCC1Cc1cncn1C (configuration not stated) the Potency was “inactive”. In the case of CN(CCCOc1ccc(Cc2ccccc2)cc1)CCC(=O)O, the Potency is reported as “inactive”. With C=CC(N)CCC(=O)O (configuration not stated) the Potency was “inactive”. With COc1ccc(/C=C/C(=O)Nc2ccccc2C(=O)O)cc1OC the Potency was “inactive”. With CCN1/C(=C/C(C)=O)Sc2ccc(OC)cc21 the Potency was “inactive”. In the case of CC(N)C(=O)OC(C)(C)Cc1ccc(Cl)cc1 (configuration not stated), the Potency is reported as “inactive”.

Target: T1, Tyrosine-protein phosphatase non-receptor type substrate 1 (Homo sapiens) + Leukocyte surface antigen CD47 (Homo sapiens)
Assay: CD47-SIRPalpha protein protein interaction - HTRF assay qHTS validation (AID 1347058; active means well fitted curve in the direction sought with a large enough effect in the signal ratio, not every such curve was filed as active; the % refers to the signal ratio;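 further: recombinant soluble extracellular CD47 with His tag and biotinylated SIRPalpha domains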)
Details: TR-FRET HTRF CD47-His / biotin-SIRPalpha binding, ratio 665/615; series mostly up to 38.3 µM
Procedure, shortened: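 TR-FRET read (Ch1/Ch2 ratio) of soluble extracellular CD47 and Avi-biotinylated SIRPalpha domains in PBS pH 7.4 with 0.05% IGEPAL; 7-point compound titration. Sequential 30 min room-temperature steps; non-biotinylated SIRPalpha as control inhibitor.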
With CCC1C(=O)OCC1Cc1cncn1C (configuration not stated) the outcome was “inactive”. For CN(CCCOc1ccc(Cc2ccccc2)cc1)CCC(=O)O, the outcome was “inactive”. For C[N+](C)(C)CCOP(=O)(O)OP(=O)([O-])OC[C@H]1O[C@@H](n2ccc(N)nc2=O)[C@H](O)[C@@H]1O, the outcome was “inactive”. For C=CC(N)CCC(=O)O (configuration not stated), the outcome was “inactive”. In the case of CCN1/C(=C/C(C)=O)Sc2ccc(OC)cc21, the outcome is reported as “inactive”. In the case of CC(N)C(=O)OC(C)(C)Cc1ccc(Cl)cc1 (configuration not stated), the outcome is reported as “inactive”. For CN1CC(=O)N/C1=N/C(=O)Nc1cccc(Cl)c1, the outcome was “inactive”. In the case of O=[N+]([O-])c1ccc(CNc2nc(NCc3cccc(C(F)(F)F)c3)nc3nc[nH]c23)cc1, the outcome is reported as “inactive”.

Target: T1, Tyrosine-protein phosphatase non-receptor type substrate 1 (Homo sapiens) + Leukocyte surface antigen CD47 (Homo sapiens)
Assay: CD47-SIRPalpha protein protein interaction - Alpha assay qHTS validation (AID 1347059);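 further: bead proximity luminescence from CD47 binding SIRPalpha after compound preincubation with SIRPalpha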
Details: AlphaScreen CD47-His/biotin-SIRPalpha binding, LOPAC; series mostly up to 38.3 µM
Procedure, shortened: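 Binding is measured by AlphaScreen proximity: Ni-NTA acceptor beads capture His-CD47, streptavidin donor beads capture biotin-SIRPalpha. Each of three additions (SIRPalpha with compound, CD47, beads) incubates 30 min at room temperature protected from light.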
With CCC1C(=O)OCC1Cc1cncn1C (configuration not stated) the Potency was “inactive”. With CN(CCCOc1ccc(Cc2ccccc2)cc1)CCC(=O)O the Potency was “inactive”. For C[N+](C)(C)CCOP(=O)(O)OP(=O)([O-])OC[C@H]1O[C@@H](n2ccc(N)nc2=O)[C@H](O)[C@@H]1O, the Potency was “inactive”. In the case of C=CC(N)CCC(=O)O (configuration not stated), the Potency is reported as “inactive”. For COc1ccc(/C=C/C(=O)Nc2ccccc2C(=O)O)cc1OC, the Potency was “inactive”. In the case of CCN1/C(=C/C(C)=O)Sc2ccc(OC)cc21, the Potency is reported as “inactive”. For CC(N)C(=O)OC(C)(C)Cc1ccc(Cl)cc1 (configuration not stated), the Potency was “inactive”. In the case of O=[N+]([O-])c1ccc(CNc2nc(NCc3cccc(C(F)(F)F)c3)nc3nc[nH]c23)cc1, the Potency is reported as “inactive”.

Target: Parathyroid hormone/parathyroid hormone-related peptide receptor (Homo sapiens) (UniProt Q03431)
Sequence (Q03431 whole entry, looked up): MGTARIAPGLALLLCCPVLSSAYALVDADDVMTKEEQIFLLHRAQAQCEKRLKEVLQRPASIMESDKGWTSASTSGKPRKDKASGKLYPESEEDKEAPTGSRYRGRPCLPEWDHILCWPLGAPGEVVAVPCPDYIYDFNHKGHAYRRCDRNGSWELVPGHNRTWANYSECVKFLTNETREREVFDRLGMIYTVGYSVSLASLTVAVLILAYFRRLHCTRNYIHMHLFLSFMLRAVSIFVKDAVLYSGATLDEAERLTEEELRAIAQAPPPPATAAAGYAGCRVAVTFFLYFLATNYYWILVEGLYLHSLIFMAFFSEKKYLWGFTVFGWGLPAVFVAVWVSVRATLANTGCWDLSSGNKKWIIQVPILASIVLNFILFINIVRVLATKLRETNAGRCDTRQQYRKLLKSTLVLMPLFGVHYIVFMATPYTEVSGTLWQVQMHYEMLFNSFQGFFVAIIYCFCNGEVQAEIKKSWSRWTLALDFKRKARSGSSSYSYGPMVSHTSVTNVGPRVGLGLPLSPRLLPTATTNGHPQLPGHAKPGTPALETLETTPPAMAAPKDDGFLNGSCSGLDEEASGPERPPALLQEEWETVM
Assay: qHTS for PTHR1 Agonists: Optimization Screen against the NCGC LOPAC library (AID 1347079);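 further: GloSensor cAMP luminescence in HEK-293 GP2 cells expressing human PTHR1 with IBMX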
Details: HEK293 GP2 PTHR1 GloSensor cAMP luminescence, 1 h; series mostly up to 57.1 µM
Procedure, shortened: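 Compounds were tested across a qHTS titration. PTHR1-expressing GP2 cells report cAMP rises via GloSensor luminescence after 1 hr compound exposure at 37C with IBMX present.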
In the case of N#C/C(=C\c1ccc(O)c(O)c1)C(=O)NCCCc1ccccc1, the Potency is reported as “inactive”. With CCC1C(=O)OCC1Cc1cncn1C (configuration not stated) the Potency was “inactive”. In the case of C[N+](C)(C)CCOP(=O)(O)OP(=O)([O-])OC[C@H]1O[C@@H](n2ccc(N)nc2=O)[C@H](O)[C@@H]1O, the Potency is reported as “inactive”. For O=C(O)/C=C/C(O)c1ccc(Cl)cc1 (configuration not stated), the Potency was “inactive”. In the case of CCN1/C(=C/C(C)=O)Sc2ccc(OC)cc21, the Potency is reported as “inactive”. With CC(N)C(=O)OC(C)(C)Cc1ccc(Cl)cc1 (configuration not stated) the Potency was “inactive”. In the case of CN1CC(=O)N/C1=N/C(=O)Nc1cccc(Cl)c1, the Potency is reported as “inactive”.
